Laboratory results reported in PMC7819943, “Rice protein-binding microarrays: a tool to detect cis-acting elements near promoter regions in rice”.
Whole data set: some 68,000 sequences, median “fluorescence intensity (a.u.)” near 9,100, cut for the highest 2% near 16,000. The sample holds the highest values, similar sequences and a random draw of the others, so the mix is not that of the screen.

Target: OsWRKY34 (Oryza sativa, UniProt Q0JBA9 1-250)
Test: protein-binding microarray (RPBM); PBS, 2% BSA, 51.3 ng/ul salmon testes DNA, 50 uM zinc acetate, 200 nM TF, 25 C, 1 h; high values mean tight binding
Conditions: protein: recombinant; tags: N-terminal polyhistidine and DsRed monomer fusion (pET32a); label: CyDye5-dUTP incorporated in the synthesized complementary strand; 3' TTTTT single-stranded linker to array surface; dsDNA, one strand shown
Method in brief: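 Using Ni–NTA, transcription factors fused N-terminally to polyhistidine and DsRed were purified after expression in E. coli BL21-CodonPlus. These were incubated at 200 nM with a blocked, double-stranded custom Agilent array for 1 h at 25 °C in a buffer containing 50 µM zinc acetate, and the array was washed. The binding signal is per-feature fluorescence intensity (arbitrary units) on an Axon 4000B scanner.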

Chain of OsWRKY34 (Q0JBA9 entry or part of it): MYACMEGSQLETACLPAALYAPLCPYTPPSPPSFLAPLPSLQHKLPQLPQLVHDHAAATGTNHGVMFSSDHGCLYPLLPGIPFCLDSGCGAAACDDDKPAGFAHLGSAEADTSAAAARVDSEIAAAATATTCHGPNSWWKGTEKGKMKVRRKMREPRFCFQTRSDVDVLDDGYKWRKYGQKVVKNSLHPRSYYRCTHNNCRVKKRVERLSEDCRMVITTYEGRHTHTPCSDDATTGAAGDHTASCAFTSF

Sequence	binding signal
GATAGGGTTAGGGATGGATAGGGTTTCCTTGAGGGTAGTTCGGAGTCACCTAGTGCAG	16400 fluorescence intensity (a.u.)
TATATCATATGCGGGCGTGATCTATTGGGGCGGGGTGTGGCGGAGTCACCTAGTGCAG	20000 fluorescence intensity (a.u.)
AGCAGTTGTATTGTTGTGAAATTTAATTTGCTCTTTGACCCGGAGTCACCTAGTGCAG	8200 fluorescence intensity (a.u.)
TTTTCTTTCTTTTTCTTTTTTTTTATCGTTTTGTTCTTCTCGGAGTCACCTAGTGCAG	10500 fluorescence intensity (a.u.)
GTTCTCTAGCCGCTTGTGATACTCGCAATCCTAAACCACGCGGAGTCACCTAGTGCAG	8410 fluorescence intensity (a.u.)
AGAGGGGAGGGAGGAGGATTATGGTTTTTTTTCTCTAAAACGGAGTCACCTAGTGCAG	16700 fluorescence intensity (a.u.)
AGCCAACCACACACAATGAACCATACCACAGTTACCACAGCGGAGTCACCTAGTGCAG	10100 fluorescence intensity (a.u.)
GACTTTTTAGCATATGTTTGACCGTTCGTCTTATTCAAAACGGAGTCACCTAGTGCAG	10600 fluorescence intensity (a.u.)
AGGCGCTCCATAGGCCTCGTCATCTTCACAGTCACACACCCGGAGTCACCTAGTGCAG	11200 fluorescence intensity (a.u.)
ACCACTCCACGCGCCTATATCACCACACGTCACGCTTCCACGGAGTCACCTAGTGCAG	16700 fluorescence intensity (a.u.)
GAAATGTCAAATATTTGTTAAAAAGTCAACGGCGTCATACCGGAGTCACCTAGTGCAG	11900 fluorescence intensity (a.u.)
TAGCTCGTCTACTCCTAGCTCTCTCGTCCAATCCGGCCGGCGGAGTCACCTAGTGCAG	8680 fluorescence intensity (a.u.)
GGACCGTTCACTAACCCCGTAACCGTGTCGCGCGCGCAACCGGAGTCACCTAGTGCAG	9590 fluorescence intensity (a.u.)
GGATACTGCACAGCCCTTGATCACAATACAGTGCATTTCTCGGAGTCACCTAGTGCAG	9450 fluorescence intensity (a.u.)
CCACCAGCGATTTGGCCCGATCTCATCCCACCAGCGATTTCGGAGTCACCTAGTGCAG	8430 fluorescence intensity (a.u.)
GCCGCATGGTGGTGCTGGTTGGGGTGGTGGTGGTGGCGGCCGGAGTCACCTAGTGCAG	14800 fluorescence intensity (a.u.)
AATTTGGTGGGGTCGGGGTGGGTGCTTTAACTGGGGAGATCGGAGTCACCTAGTGCAG	24500 fluorescence intensity (a.u.)
GGGGAGGAGGAGGAGGAGGGTAGGGATGGGGAAGAGGAGTCGGAGTCACCTAGTGCAG	8020 fluorescence intensity (a.u.)
TTTTGTCCTTCAACCTGTTGAAGTTGTTTTCAGTTGTTCACGGAGTCACCTAGTGCAG	11600 fluorescence intensity (a.u.)
CCTCTAAATTTTAAGATTTTTTTAATCATTTTACCATTTTCGGAGTCACCTAGTGCAG	65200 fluorescence intensity (a.u.)
CACATTGCGTCTTGTAGTCTGTATTGTAGCTGACTATATACGGAGTCACCTAGTGCAG	8820 fluorescence intensity (a.u.)
TTTGTGTTGTCTAGACATTTTTTTCTATTTTTCACCTATTCGGAGTCACCTAGTGCAG	9190 fluorescence intensity (a.u.)

Sequence	binding signal
TCCGTCCATCCTCACTATCATTAGTACTACTGGTTCTTCTCGGAGTCACCTAGTGCAG	12200 fluorescence intensity (a.u.)
CCCAAAGTATTGATCGTTTTTGTTTATCATTTTGCTGGATCGGAGTCACCTAGTGCAG	10300 fluorescence intensity (a.u.)
GATTCTAGTCAAATTTCTTTTAATTTTGACTACGTTTATACGGAGTCACCTAGTGCAG	11200 fluorescence intensity (a.u.)
ATATATATATATATATATATACATACATATACACACACACCGGAGTCACCTAGTGCAG	8050 fluorescence intensity (a.u.)
GTGGAGGGGCGGCGTTGGGCAGAGGGGCGGCACGGGTGAACGGAGTCACCTAGTGCAG	12800 fluorescence intensity (a.u.)
CTTTCTTATTGACTATTTTATTATTTGAGGTCATTTAGGGCGGAGTCACCTAGTGCAG	9310 fluorescence intensity (a.u.)
TATCTTATCAGGTCTCGTCTTCTTTAATCCAACCCTTGTTCGGAGTCACCTAGTGCAG	8680 fluorescence intensity (a.u.)
TAGTTGTCAGGTCGCTCCGCTTCATTCTGCTGTGCATTTTCGGAGTCACCTAGTGCAG	10100 fluorescence intensity (a.u.)
TGGCGCGTGGGAGGGTCAGCCTAGGGCGTCGGAGGGGCGGCGGAGTCACCTAGTGCAG	13400 fluorescence intensity (a.u.)
TCCATTTCCTTGTTTGGTTGGGTGGATGAGAATGGATTGACGGAGTCACCTAGTGCAG	9010 fluorescence intensity (a.u.)
GGTAAAATATGTGCTAAAAAGTCAACGGTGTCAAACATTTCGGAGTCACCTAGTGCAG	14400 fluorescence intensity (a.u.)
CGCTCCACCACCCGCCCGCTCGCCCATTTCCTCTCCCTTTCGGAGTCACCTAGTGCAG	12300 fluorescence intensity (a.u.)
TTTCGGTTTTGCTACTTCACATGCGCATATTTTTGGAGGGCGGAGTCACCTAGTGCAG	9330 fluorescence intensity (a.u.)
GGGTCAGAGGGTAGGTTATTGTTGGGTAGGTGTGGAATTGCGGAGTCACCTAGTGCAG	9800 fluorescence intensity (a.u.)
GACACCGTTGACTTTTTAGCACATGTTTGACCGCTCATCTCGGAGTCACCTAGTGCAG	32800 fluorescence intensity (a.u.)
GGAGAGGAGCGGGCGGGTTGGTGTTGGGAAGGGAGGGATGCGGAGTCACCTAGTGCAG	18200 fluorescence intensity (a.u.)
ATGTTTGACACCGTTGACTTTTTAGTACGTGTTTGACCATCGGAGTCACCTAGTGCAG	28200 fluorescence intensity (a.u.)
CTACGATCAGAAACAGCGGGGCGGGTTGGGAGGGAGTCCACGGAGTCACCTAGTGCAG	15800 fluorescence intensity (a.u.)
GGCTTTAATTGATCACTATGAATACTTGGCTTGTTGTCATCGGAGTCACCTAGTGCAG	9040 fluorescence intensity (a.u.)
CCTTCTATTTTTCCGTCACATCAAATGTTTGGACACATGTCGGAGTCACCTAGTGCAG	9670 fluorescence intensity (a.u.)
GTCCAGGTTGGTTTTCATGGGTCGAGTGGCATCAGATGGGCGGAGTCACCTAGTGCAG	10100 fluorescence intensity (a.u.)
GAGGGAGGGAGGGAGGGAGGGCGTGTAGCGTAGTTGGTGTCGGAGTCACCTAGTGCAG	18800 fluorescence intensity (a.u.)

Sequence	binding signal
ACGTGTACGGCGCGGGGTGGAGGTGAGGGGTGGTGGGGCCCGGAGTCACCTAGTGCAG	18000 fluorescence intensity (a.u.)
CCCACCATTTTATATTATAAGCTGTTTGACTTTTTCTTAACGGAGTCACCTAGTGCAG	13100 fluorescence intensity (a.u.)
TTTGGGGTGTGTTTTTGTCTAGAGGTAAAGTTTTTAAAGTCGGAGTCACCTAGTGCAG	10600 fluorescence intensity (a.u.)
CCAATGATATGTGCCGAAGTTGTATTTATCGAGAGATATTCGGAGTCACCTAGTGCAG	9850 fluorescence intensity (a.u.)
GTGATAGAAAAGTTGTGTGTGTATGAAATGTTTGATGCGACGGAGTCACCTAGTGCAG	8750 fluorescence intensity (a.u.)
TCTCTCTCTCGTCGTCTCGCGTCTCTTCTCTCAACCGCGACGGAGTCACCTAGTGCAG	13800 fluorescence intensity (a.u.)
GGTTTGGTTTTGTTTAGTGGGTTAGAAGCCAATGAGAGCACGGAGTCACCTAGTGCAG	10300 fluorescence intensity (a.u.)
TCATCCCACCGACGTCAGCAAGCCATCGCCATCAAGCCCACGGAGTCACCTAGTGCAG	9760 fluorescence intensity (a.u.)
GGGAGGGAGGGTGGCTGTAGTGTGCTAATCACAAATAATTCGGAGTCACCTAGTGCAG	20500 fluorescence intensity (a.u.)
CTGCCATCGCGTCGGCGTCGCGCCGCTGCCGTTGACCGTGCGGAGTCACCTAGTGCAG	16700 fluorescence intensity (a.u.)
AAGCTTTGACTTTTTTTTGTCAAATTTTTTAAGTTTGATTCGGAGTCACCTAGTGCAG	20400 fluorescence intensity (a.u.)
ATCTCAATGAGTTGGTCGTTTGCTGCTTCTCTATAGTGAACGGAGTCACCTAGTGCAG	9140 fluorescence intensity (a.u.)
GCTCTCTTTCCGCTTCTACCCTCGTCACGTCCACGAAATCCGGAGTCACCTAGTGCAG	14900 fluorescence intensity (a.u.)
GGGATGTGGCGGGCGGTGGGTCCAGGGAGGAGGAGGAGAACGGAGTCACCTAGTGCAG	15000 fluorescence intensity (a.u.)
GACATTACGGGCCCACAAGTACGCGTCCCCACCAGCCATACGGAGTCACCTAGTGCAG	8490 fluorescence intensity (a.u.)
CCGTGGTGGTACGCGCGCGCTGCGTACGTTTTTTTTTCTTCGGAGTCACCTAGTGCAG	9450 fluorescence intensity (a.u.)
AAGTGTTTTCGTTTTTTTTTCATTCGCTATTATTTTCTTTCGGAGTCACCTAGTGCAG	9660 fluorescence intensity (a.u.)
GGGGTGTTTGGTTGAGGGGTGGGTGGGATGGATTGGTCCTCGGAGTCACCTAGTGCAG	32300 fluorescence intensity (a.u.)
AGAAAGCCCATTTTGCCCTTTGTGCTTCAGAACATCGAGCCGGAGTCACCTAGTGCAG	8020 fluorescence intensity (a.u.)
CACACGCACGCTTCTCACGTACATATCGATCGCAAATATCCGGAGTCACCTAGTGCAG	8490 fluorescence intensity (a.u.)
GACTTTTTAGCACATGTTTGACCGTTCGTCTTATTCAAAACGGAGTCACCTAGTGCAG	10800 fluorescence intensity (a.u.)
GTTATGTTAGGTCTGGTTTTTTGGCTGTAGCAGCAGCAGTCGGAGTCACCTAGTGCAG	8510 fluorescence intensity (a.u.)

Sequence	binding signal
ACTCACACTAGCTTGAAACTATCTGCGTACTCAAATTCAACGGAGTCACCTAGTGCAG	8080 fluorescence intensity (a.u.)
CGGGCGGATGAGGGGCGGCGATGGGCGGGCAAGGGGCGTGCGGAGTCACCTAGTGCAG	12500 fluorescence intensity (a.u.)
AGCTTTCACCTCATTAAGACCGGTATCTGTTGAGACTTGACGGAGTCACCTAGTGCAG	8860 fluorescence intensity (a.u.)
AAGAGACTTCTATATCTCTATATCCTTCTTATTTGCGTCCCGGAGTCACCTAGTGCAG	8080 fluorescence intensity (a.u.)
GGTTTTGCAGGGCGAGGAGGGAGGGGAGGAGGGAAGGATGCGGAGTCACCTAGTGCAG	15900 fluorescence intensity (a.u.)
TCTTGATTGGTTGTTTTGGTTTGTTTCTTATTTATGTTTGCGGAGTCACCTAGTGCAG	8920 fluorescence intensity (a.u.)
ACACCATTGACTTTTTAGCATATGTTTAACCGTTTGTCTTCGGAGTCACCTAGTGCAG	13900 fluorescence intensity (a.u.)
GTCATTGTTTGGAGTGGAGTTTTGCTTAGATTAATCTGTCCGGAGTCACCTAGTGCAG	8860 fluorescence intensity (a.u.)
ATTTGTTGTTTCATTTGTATTGTTTTGTGTTGGTTTATGTCGGAGTCACCTAGTGCAG	8940 fluorescence intensity (a.u.)
TTGATTTTTTTAGCACATGTTTGACCGTTCGTCTTATTAACGGAGTCACCTAGTGCAG	13200 fluorescence intensity (a.u.)
CCGTTTCCCGCCGCTGTCTCCCGCCGGAGCCGCCCCTGCTCGGAGTCACCTAGTGCAG	9030 fluorescence intensity (a.u.)
GCCATATTATTTTTCCTTTGTCCTAATTAATGTTAGAAATCGGAGTCACCTAGTGCAG	9440 fluorescence intensity (a.u.)
GCTCCGTGGCACTATTTTTTTTTTACCGCGAATCCTCCAACGGAGTCACCTAGTGCAG	9550 fluorescence intensity (a.u.)
GTGTATTTATGGTTTTTTTTTCAACGTTTGACCATCCGTTCGGAGTCACCTAGTGCAG	12300 fluorescence intensity (a.u.)
AGAGATGGTAGTGGTAAAGCGGAGGAGGGGTGGGGTGTTGCGGAGTCACCTAGTGCAG	16700 fluorescence intensity (a.u.)
TAGTGGGGAGGCGGTGGTGCTGCGGGGAGGGAGGGAGCACCGGAGTCACCTAGTGCAG	12800 fluorescence intensity (a.u.)
GGGTGTGTGCGCATGTGTGTTTGTCGTGTATTAAAAAAAACGGAGTCACCTAGTGCAG	9130 fluorescence intensity (a.u.)
GATATGCATTTTCCCTGCTTTCCCTGCTTTTCCCCTTTTTCGGAGTCACCTAGTGCAG	16400 fluorescence intensity (a.u.)
CGTGCATCCGCTGCGCTGTGCTGCCATTTCTCTTCAGCTTCGGAGTCACCTAGTGCAG	10600 fluorescence intensity (a.u.)
GGTGGTTGGGTACTTGGGTTGGGTTTGGGTTTTTAGGTTTCGGAGTCACCTAGTGCAG	29100 fluorescence intensity (a.u.)
